This note sets out measurements from PubChem BioAssay (NCI).

Compounds without any hit were thinned out: in the full panel of roughly 79,000, 15% have a hit. Unmarked numbers belong to inactive results. Activity calls are given as the source filed them. Cut-off read from the data, not from the text of the source: active = growth inhibition above about 70%; inactive = the rest. Where a SMILES comes first, the peptide text is derived from it. [ ]: non-standard residue; d: D form. The star is where a group is joined. ξ: configuration not given here. Cbz = O=C(OCc1ccccc1)*; ξM = CSCCC(N)C(=O)O

A short description of assay [1]: NCI Yeast Anticancer Drug Screen. Data for the rad50 strain (AID 155).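 Note: 0% = growth of vehicle-only cultures of the same strain.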 The note with it: S. cerevisiae rad50 strain growth inhibition; at 50.0 µM; hits give high values. In a few lines:
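Cells are treated with compound, grown, and their growth is then scored against vehicle-only cultures of the same repair-deficient yeast strain.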

Assay [2] can be described thus: NCI Yeast Anticancer Drug Screen. Data for the mec2-1 strain (AID 157). Conditions: S. cerevisiae mec2-1 strain, at 50.0 µM, hits give high values. Put shortly: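 Compounds were applied to mec2-1 yeast cells. Their growth was then compared with that of vehicle-treated cultures to give growth inhibition.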
A short description of assay [3]: NCI Yeast Anticancer Drug Screen. Data for the sgs1 mgt1 strain (AID 161).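 Note: 0% = growth of cultures given vehicle only.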 Conditions: S. cerevisiae sgs1 mgt1 strain, at 50.0 µM, hits give high values. Put shortly:
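Percent growth inhibition was derived by comparing compound-exposed mutant yeast with vehicle-exposed cultures. The strain carries alterations in DNA damage repair.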

Assay [4] can be described thus: NCI Yeast Anticancer Drug Screen. Data for the cln2 rad14 strain (AID 165).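 Note: 0% = growth equal to vehicle treated cultures.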 The note with it: S. cerevisiae cln2 rad14 strain, at 50.0 µM, hits give high values. Put shortly:
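Strain: cln2 rad14 yeast, altered in cell cycle control and DNA damage repair. Read-out: growth inhibition vs vehicle.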

A short description of assay [5]: NCI Yeast Anticancer Drug Screen. Data for the bub3 strain (AID 167). Conditions: S. cerevisiae bub3 mutant strain, at 50.0 µM, hits give high values. Put shortly:
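Part of a panel of yeast mutants defective in DNA damage repair or cell cycle regulation. Each strain is grown with compound, and inhibition is calculated relative to solvent-treated cultures.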

Assay [6] in a line: NCI Yeast Anticancer Drug Screen. Data for the mlh1 rad18 strain (AID 175). The note with it: S. cerevisiae mlh1 rad18 strain growth inhibition; at 50.0 µM; hits give high values. Put shortly: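 A repair-deficient yeast strain is exposed to test compound, and growth is scored relative to vehicle-treated controls.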

As for `O=c1[nH]c2cc3ccccc3cc2c2ccccc12`, the growth inhibition in assay [1] is 21.9%; in assay [2], 9.6%; in assay [3], 0.8%; in assay [4], -15.7%; in assay [5], -1.7%; in assay [6], 14.2%.

In the case of `CCSCC1(c2ccc(OC)cc2)NC(=O)NC1=O` (configuration not stated), the growth inhibition was -20.5% in assay [1]; 2.65% in assay [2]; 7.6% in assay [3]; -10.1% in assay [4]; -10.7% in assay [5]; 1.05% in assay [6].

As to `OCCCCCCCCCCCO`, the growth inhibition in assay [1] is 16.9%; in assay [2] it was 2.3%; in assay [3] it was 4.35%; in assay [4], -15.5%; in assay [5], 12.6%; in assay [6], -19.9%.

Consider `CCOc1cc2c(cc1Cc1ccc3c(c1)OCO3)OCO2`, for which the growth inhibition in assay [1] is -8.15%; in assay [2] it was -11.8%; in assay [3] it was -5.6%; in assay [4] it was -12.1%; in assay [5], 4.35%; in assay [6], 1.3%.

`CCCCCCCCCCCC(=O)c1c(O)cccc1O`: the growth inhibition in assay [1] is -10.1%; in assay [2] it was -16.1%; in assay [3] it was 7.75%; in assay [4] it was 16.9%; in assay [5] it was 10.7%; in assay [6] it was -20.1%.

As to `O=C(CN1C(=O)c2ccccc2C1=O)NC1(C(=O)O)CCCC1`, the growth inhibition in assay [1] was -3.25%; in assay [2], -14%; in assay [3], -27.9%; in assay [4], -2.65%; in assay [5] it was -30.8%; in assay [6] it was -0.15%.

Turning to `N#CC1C2C1C1C=CC2n2c(=O)n(-c3ccccc3)c(=O)n21` (configuration not stated), the growth inhibition was 3% in assay [1]; 2.5% in assay [2]; 3.25% in assay [3]; 27.4% in assay [4]; 7.15% in assay [5]; 4.95% in assay [6].

For `Nc1ccc(S(=O)(=O)NNc2nc(N3CCCCC3)nc(N3CCCCC3)n2)cc1`, the growth inhibition in assay [1] was -1.3%; in assay [2], 1.95%; in assay [3], 10.2%; in assay [4], 7.9%; in assay [5], -11.7%; in assay [6], -5%.

As for `CC#CC(C)(C)N(C)C`, the growth inhibition is -16.6% in assay [1]; -8.45% in assay [2]; -8.75% in assay [3]; -21.4% in assay [4]; 12.8% in assay [5]; 14.1% in assay [6].

As for `Cc1c(Cl)cccc1NC(=O)Oc1ccc(Cl)cc1`, the growth inhibition was 1.75% in assay [1]; -2.75% in assay [2]; -5.6% in assay [3]; -7.45% in assay [4]; -9.7% in assay [5]; -4.05% in assay [6].

Consider `O=C1OC(c2ccccc2)=N/C1=C\c1cccnc1`, for which the growth inhibition is 12.3% in assay [1]; -3.25% in assay [2]; 0% in assay [3]; -10.3% in assay [4]; -5.8% in assay [5]; 13.1% in assay [6].

`CC(C)N(C(C)C)C1C=CC(N(C(C)C)C(C)C)CC1` (configuration not stated): the growth inhibition in assay [1] is 5%; in assay [2], -15.9%; in assay [3], 2.3%; in assay [4] it was -33.6%; in assay [5] it was -7.3%; in assay [6], -0.35%.

Take `CN1CCc2cc3c(cc2C(=O)Cc2ccc4c(c2C1)OCO4)OCO3`: the growth inhibition was -14.7% in assay [1]; -13.8% in assay [2]; -8.35% in assay [3]; 10.4% in assay [4]; -13.4% in assay [5]; -27.3% in assay [6].

Regarding `CCNc1ncnc2c1cnn2C1CCCCC1`, the growth inhibition was 5.3% in assay [1]; -7.15% in assay [2]; -5.85% in assay [3]; -35.9% in assay [4]; 0.5% in assay [5]; -2.5% in assay [6].

Consider `NC(=O)CSCC(N)C(=O)O` (configuration not stated), for which the growth inhibition in assay [1] is -9.75%; in assay [2], -26.4%; in assay [3] it was -13.1%; in assay [4], -21.9%; in assay [5], -28.5%; in assay [6], -20%.

Take `CCc1ccc(C(=O)O)cc1S(=O)(=O)Cl`: the growth inhibition is 7.2% in assay [1]; 13.4% in assay [2]; -12.6% in assay [3]; -9.4% in assay [4]; 2.55% in assay [5]; 1.45% in assay [6].

In the case of `O=C(c1ccccc1)c1ccc2c(c1)-c1ccccc1-2`, the growth inhibition in assay [1] was 7.3%; in assay [2], -7%; in assay [3], 15.1%; in assay [4] it was -21.1%; in assay [5], 12.8%; in assay [6] it was 12.8%.

For `Cc1ccc(S(=O)(=O)NCC(=O)OCc2ccccc2)cc1`, the growth inhibition in assay [1] is 4.15%; in assay [2], 3.4%; in assay [3] it was 1.2%; in assay [4], -0.55%; in assay [5], 12.4%; in assay [6] it was 7.8%.

Consider `CC(Nc1ncccn1)Nc1ncccn1`, for which the growth inhibition in assay [1] was -6.4%; in assay [2] it was 1.8%; in assay [3], 7.75%; in assay [4] it was -29.9%; in assay [5], -1.95%; in assay [6] it was -1.75%.

For `Cc1cc2oc(=O)cc(C(=O)O)c2c(=O)o1`, the growth inhibition is -15.8% in assay [1]; -9.55% in assay [2]; -13.2% in assay [3]; -17.6% in assay [4]; -8.85% in assay [5]; -16.1% in assay [6].

Take `Cc1ccc(N=NC2Sc3nc4ccccc4n3C2=O)cc1` (configuration not stated): the growth inhibition in assay [1] is -7.1%; in assay [2] it was 9.75%; in assay [3], -0.7%; in assay [4], -35.5%; in assay [5], 16.3%; in assay [6], 13.2%.

As for `COC(=O)C1=C(O)C(C(=O)OC)[C@@]2(O)[C@@H](C(=O)OC)[C@H](C)C[C@@H]1[C@@H]2C(=O)OC` (some centres not stated), the growth inhibition was 41.6% in assay [1]; 15.4% in assay [2]; 47% in assay [3]; -1.05% in assay [4]; 23.1% in assay [5]; 38.5% in assay [6].

Turning to `Nc1cccc(/C=C/c2ccc([N+](=O)[O-])cc2)c1`, the growth inhibition in assay [1] is -2.3%; in assay [2], 24.6%; in assay [3], 54.7%; in assay [4], -12.4%; in assay [5], 30%; in assay [6], 39.5%.

In the case of `CN1C2CCC1/C(=C/c1cccc3c1OCO3)C(=O)/C2=C\c1cccc2c1OCO2`, the growth inhibition in assay [1] was 27.8%; in assay [2], 19.8%; in assay [3], 20.4%; in assay [4], -52%; in assay [5] it was 32.3%; in assay [6] it was 27.1%.

On to `CCN(CC)C(=O)C1CCCCN1` (configuration not stated), for which the growth inhibition in assay [1] was 1.65%; in assay [2], 2.6%; in assay [3], 3.1%; in assay [4], -43.2%; in assay [5], -11%; in assay [6], 6.65%.

Regarding `C=C1C(=O)OC2/C=C(\C)CC(O)/C=C(/CO)CC(OC(=O)/C(C)=C/C)C12` (configuration not stated), the growth inhibition was -4.5% in assay [1]; -33.6% in assay [2]; -6.55% in assay [3]; -1.9% in assay [4]; -1.65% in assay [5]; -58.5% in assay [6].

Take `CSCCC(NC(=O)CNC(=O)CNC(=O)OCc1ccccc1)C(=O)O` (stereo not drawn) (Cbz-Gly-Gly-[ξM]-OH): the growth inhibition in assay [1] was 96.5% (active); in assay [2], 98.7% (active); in assay [3], 92.5% (active); in assay [4], 98.4% (active); in assay [5] it was 99% (active); in assay [6] it was 96.7% (active).

With `CC(C)(C)c1ccc(O)c(C(c2cc(C(C)(C)C)ccc2O)c2cc(C(C)(C)C)ccc2O)c1`, the growth inhibition was 97.2% (active) in assay [1]; 98.7% (active) in assay [2]; 98% (active) in assay [3]; 97.6% (active) in assay [4]; 96.5% (active) in assay [5]; 96.8% (active) in assay [6].

For the compound `NC(=O)/N=C/NC(N)=O`, the growth inhibition is 21.6% in assay [1]; -14.3% in assay [2]; 21.8% in assay [3]; -5.3% in assay [4]; -24.5% in assay [5]; 2.65% in assay [6].

As to `COc1ccc(OC)c2c(Cl)cc(NCCCN3CCN(CCCNc4cc(Cl)c5c(OC)ccc(OC)c5n4)CC3)nc12`, the growth inhibition in assay [1] was 13.5%; in assay [2], 16.4%; in assay [3], 21.8%; in assay [4] it was -24.1%; in assay [5] it was 4.65%; in assay [6], 25.1%.

For the compound `N#C/C(=C\c1c[nH]c2ccccc12)C(=O)c1ccc(O)c(O)c1`, the growth inhibition in assay [1] is -6.55%; in assay [2] it was 0.25%; in assay [3], -20.6%; in assay [4], 18.1%; in assay [5], 2.95%; in assay [6], -6.95%.

For `CC(C)CC(=O)NS(=O)(=O)c1ccccc1`, the growth inhibition is -6.15% in assay [1]; 5.05% in assay [2]; -3.05% in assay [3]; 5.2% in assay [4]; -17.4% in assay [5]; -22.2% in assay [6].

Consider `C/C=C(/C)C(=O)O[C@H]1C[C@@H]2[C@@H](O)c3occ(C)c3C[C@]2(C)[C@@H](C)C1`, for which the growth inhibition is 91% (active) in assay [1]; 92.4% (active) in assay [2]; 91.6% (active) in assay [3]; 90% (active) in assay [4]; 90.8% (active) in assay [5]; 90.2% (active) in assay [6].

With `Cn1c2nc(-[n+]3ccc(N4CCOCC4)cc3)nc-2c([O-])n(C)c1=O`, the growth inhibition in assay [1] is -20.8%; in assay [2] it was 1.1%; in assay [3] it was -17.9%; in assay [4] it was -44.9%; in assay [5] it was -10.8%; in assay [6], -11.7%.

For the compound `Cc1nc2sccn2c1C(=O)NC(=O)Nc1ccc(Cl)cc1`, the growth inhibition is 0.35% in assay [1]; -14.8% in assay [2]; -2.75% in assay [3]; 5.45% in assay [4]; -9.8% in assay [5]; -16.1% in assay [6].

`O=C1c2c(-c3ccccc3)ccc(-c3ccccc3)c2C2(O)OC1(O)c1c(-c3ccccc3)ccc(-c3ccccc3)c1C2=O`: the growth inhibition was 5.65% in assay [1]; 4.95% in assay [2]; 9.1% in assay [3]; -6.9% in assay [4]; 6.4% in assay [5]; -13.9% in assay [6].

On to `O=C(CN1CCN(Cc2ccccc2)CC1)N1CCCn2c1nc1ccccc1c2=O`, for which the growth inhibition was -18.1% in assay [1]; -16.6% in assay [2]; -7.9% in assay [3]; 7.6% in assay [4]; 11.9% in assay [5]; -3.85% in assay [6].
